# High-throughput results deposited in PubChem by several laboratories.
# MCL1-BIM inh = inhibitors of MCL1 binding to BIM-BH3, primary screen, biochemical, fluorescence polarization; GST-MCL1 / FITC-Bim-BH3 fluorescence polarization; AID 2057, 2009; inhibition, % at 10.9 µM; 320,000 compounds, 0.68% hits; Induced myeloid leukemia cell differentiation protein Mcl-1 (Homo sapiens), Q07820;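 active = inhibition above the mean inhibition of all tested compounds plus 3 SD, set per campaign, cut at about 40% in these data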;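 also: 0% = DMSO wells and 100% = unlabeled Bim-BH3 peptide control; higher means more loss of mP so more displacement of Bim peptide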
# Target sequence (Q07820 whole entry, looked up): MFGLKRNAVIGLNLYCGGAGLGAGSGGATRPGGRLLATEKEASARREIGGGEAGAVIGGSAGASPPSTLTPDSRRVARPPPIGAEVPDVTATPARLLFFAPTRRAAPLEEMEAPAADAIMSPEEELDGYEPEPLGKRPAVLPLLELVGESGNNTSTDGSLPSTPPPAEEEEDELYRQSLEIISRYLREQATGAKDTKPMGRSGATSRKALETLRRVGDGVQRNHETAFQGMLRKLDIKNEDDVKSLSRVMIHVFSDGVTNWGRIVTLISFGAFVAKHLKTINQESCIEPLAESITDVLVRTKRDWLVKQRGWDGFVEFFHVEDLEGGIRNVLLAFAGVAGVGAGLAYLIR
# Mcl1-Bid inh = Mcl-1/Bid binding inhibitors, primary screen, biochemical, TR-FRET, 1536-well. Induced myeloid leukemia cell differentiation protein Mcl-1 (Homo sapiens), Q07820. TR-FRET Mcl-1/Bid-Dy647 peptide binding. inhibition, % at 21.7 µM. 220,000 compounds, 0.97% hits;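 active = compounds that cut the binding signal by more than half at the single screening dose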;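 also: His-tagged Mcl-1 with europium anti-His antibody binding Bid BH3 peptide; 0% = Mcl-1 plus peptide wells and 100% = peptide-only wells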
# GLD-1 TGE inh = GLD-1/TGE RNA complex disruptors, primary screen, biochemical, fluorescence polarization; Female germline-specific tumor suppressor gld-1 (Caenorhabditis elegans), Q17339; 320,000 compounds, 0.44% hits; AID 2280, 2010; inhibition, % at 5.96 µM; purified GLD-1 + fluorescein TGE RNA;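 active = percent inhibition above a per-plate cutoff, the plate mean of test compounds plus 3 SD, cut at about 30% in these data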;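 also: 0% = DMSO wells with GLD-1 and probe and 100% = wells lacking GLD-1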
# Mcl-1 Bim block = inhibitors of Bim peptide binding to Mcl-1, primary screen, biochemical, bead-based flow cytometry, multiplex; inhibition, % at 10 µM; Bim peptide-Mcl-1 binding; 190,000 compounds, 0.1% hits; Induced myeloid leukemia cell differentiation protein Mcl-1 (Homo sapiens), Q07820; AID 1009, 2008; in the data active = inhibition above about 40%;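 also: 0% = no compound tracer wells and 100% = peptide blocker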
# Mcl1-Noxa inh = Mcl-1/Noxa binding inhibitors, primary screen, biochemical, TR-FRET, 1536-well; Induced myeloid leukemia cell differentiation protein Mcl-1 (Homo sapiens), Q07820; TR-FRET Mcl-1/Noxa peptide binding, 2 h; inhibition, % at 21.7 µM; 220,000 compounds, 1.5% hits; AID 1022, 2008;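 active = compounds that cut the protein-peptide binding signal by more than 50% relative to plate controls in a single-dose test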;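 also: His-tagged Mcl-1 with rhodamine Noxa BH3 peptide and terbium anti-His antibody; 0% = Mcl-1 plus Noxa peptide wells and 100% = peptide-only wells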
# BCLXL inh = inhibitors of human Bcl-xL, primary screen, biochemical, fluorescence polarization, HTS; Bcl-2-like protein 1 (Homo sapiens), Q07817; GST-Bcl-xL / FITC-Bim BH3 peptide fluorescence polarization; inhibition, % at 10.9 µM; 320,000 compounds, 0.7% hits; AID 2129, 2009;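 active = inhibition above the mean of all tested compounds plus 3 SD, cutoff set per campaign, cut at about 30% in these data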;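 also: 0% = DMSO wells and 100% = unlabeled Bim-BH3 peptide competitor; inhibitors lower millipolarization by displacing the labeled peptide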
# Target sequence (Q07817 whole entry, looked up): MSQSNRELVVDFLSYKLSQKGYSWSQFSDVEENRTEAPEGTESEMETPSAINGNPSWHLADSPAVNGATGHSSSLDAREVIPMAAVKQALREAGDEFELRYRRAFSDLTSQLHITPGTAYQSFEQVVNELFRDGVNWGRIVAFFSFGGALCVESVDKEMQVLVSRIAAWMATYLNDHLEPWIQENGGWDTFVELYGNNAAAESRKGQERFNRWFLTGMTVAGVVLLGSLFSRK
# The depositor's hits bear a star; nt = not tested or not shown. Most compounds without a hit are left out; they make up all but 2.3% or so of the library.
SMILES,MCL1-BIM inh,Mcl1-Bid inh,GLD-1 TGE inh,Mcl-1 Bim block,Mcl1-Noxa inh,BCLXL inh
NC(=O)COC(=O)C1c2ccccc2Oc2ccccc21,2.4,nt,-0.3,nt,nt,7.0
Cc1ccc(NC(=O)Cn2c(O)c(N=NC(=O)c3cc4ccccc4cc3O)c3ccccc32)cc1,-9.1,80.2*,5.7,5.0,99.1*,-0.8
NS(=O)(=O)c1ccc(CCNS(=O)(=O)c2cccc(C(=O)O)c2)cc1,1.9,5.3,-2.0,nt,2.0,0.8
COc1ccc(NC(=O)CSc2nc(N)c(C(=O)Nc3ccc(N(C)C)cc3)s2)cc1,5.2,-15.9,-6.8,0.0,26.3,3.0
Cc1onc(-c2ccccc2Cl)c1C(=O)NCc1nnnn1-c1ccc(F)cc1,-2.1,nt,-5.9,nt,nt,-3.2
CCOCCn1c(=NC(=O)/C=C/c2ccccc2Cl)sc2cc(NC(C)=O)ccc21,1.5,61.0*,9.9,-1.0,31.5,1.3
COc1ccc(-c2csc(Nc3ccc(S(N)(=O)=O)cc3)n2)cc1OC,5.9,-29.9,5.8,1.0,51.0*,3.9
COC(=O)c1ccc(/C=N/NC(=O)c2ccccc2Cl)cc1,8.8,0.4,0.9,-1.0,15.7,5.1
C=CCN1C=C2C(=O)C(C)(OC(=O)C3CCCC3)C(=O)C(c3ccccc3)=C2C=C1CCCC(=O)OC (stereo unspecified),19.4,-63.2,10.7,nt,-3.2,16.1
C=CCOC(=O)C(=O)/C=C/c1c(C)n(C)n(-c2ccccc2)c1=O,5.2,-8.6,3.9,0.0,-10.6,3.7
COc1ccc(N2C(=O)c3ccccc3C2O)cc1 (stereo unspecified),9.0,nt,9.3,nt,nt,3.7
Cc1noc(C)c1S(=O)(=O)NC1CCN(Cc2ccccc2)CC1,31.9,-12.9,9.4,0.0,-13.3,34.7*
Cc1cc(NS(=O)(=O)c2ccc(Nc3nc(-c4ccc(O)cc4)cs3)cc2)no1,14.9,-38.8,-7.6,0.0,69.1*,9.4
COc1ccc(O)c(C(=O)C2c3ccccc3C(=O)N2c2ccc(C)cc2)c1 (stereo unspecified),36.8,-15.8,16.6,nt,31.0,31.1*
CC1CCCC(=NNC(=O)C2COc3ccccc3O2)C1 (stereo unspecified),nt,nt,8.9,nt,nt,nt
CCOC(=O)C1CCN(C(=O)C2(NC(=O)Nc3ccccc3C)CCCCC2)CC1,6.4,nt,2.4,nt,nt,3.3
O=C1c2cccc3c(N4CCCCC4)ccc(c23)C(=O)N1c1cccc(O)c1,-0.2,-28.6,7.8,3.0,-20.6,34.0*
CCOCCCn1c(=N)c(C(N)=S)cc2c(=O)n3cccc(C)c3nc21,30.0,-19.1,-4.5,-1.0,-6.6,22.8
COc1ccc(CCNC(=O)c2cc3c(=O)n4ccccc4nc3n(Cc3ccco3)c2=N)cc1OC,11.6,nt,-0.4,nt,nt,14.9
O=C1NC(=O)/C(=C/c2cccc3ccccc23)S1,9.8,nt,9.1,nt,nt,7.7
Cc1ccc(Cl)cc1NC(=O)COC(=O)c1ccc(COc2ccc3c(C)cc(=O)oc3c2)cc1,-16.7,57.1*,0.7,-2.0,-0.8,-9.3
CC(=O)c1c(C)c(C)c2n1CCn1c(C)ccc1-2,30.9,-257.8,17.7,nt,26.5,35.7*
OCC[C@H]1C[C@H](O)[C@@H](O)[C@@]2(OCCCc3ccccc32)O1,9.5,nt,-4.9,nt,nt,-2.7
Cc1cc(=O)cc(C)n1-c1ccc(Br)cc1,-5.2,-5.6,87.9*,-2.0,-0.9,-3.6
Cc1cccc(NC(=O)c2cc3cc([N+](=O)[O-])ccc3s2)n1,-9.4,33.5,-2.7,5.0,59.7*,0.3
SMILES,MCL1-BIM inh,Mcl1-Bid inh,GLD-1 TGE inh,Mcl-1 Bim block,Mcl1-Noxa inh,BCLXL inh
Cc1cccn2c(=O)c3cc(C(=O)NCc4ccco4)c(=N)n(CCOCCO)c3nc12,43.2*,-49.0,23.8,4.0,33.4,55.2*
Cc1cnc(C(=O)OCc2nc3ccsc3c(=O)[nH]2)cn1,36.2,nt,14.1,nt,nt,30.3*
Cc1ccc(C)c(S(=O)(=O)N2CCN(CC(=O)N3CCc4ccccc4C3)CC2)c1,1.7,62.4*,11.1,0.0,6.6,5.8
Cc1cc(C)cc(-n2c(N)c(C(=O)Nc3c(C)n(C)n(-c4ccccc4)c3=O)c3nc4ccccc4nc32)c1,-0.2,-23.8,6.7,-12.0,40.6,32.0*
C/C(=N\NC(=O)c1ccccc1F)c1ccc2c(c1)Nc1ccccc1S2,-19.5,-12.0,8.0,0.0,62.3*,-9.1
Oc1ccccc1-c1cc(-c2ccco2)[nH]n1,-2.2,-24.5,-4.1,-4.0,48.4,-0.8
COc1ccc(-c2nnn(CC(=O)N3CCOCC3)n2)cc1,-4.0,-12.4,5.7,-4.0,-1.1,3.6
Cc1ccc([C@@H]2[C@@H]3C(=O)N(C)C(=O)[C@@H]3[C@]3(C)C(=O)N(Cc4ccc(-c5ccccc5)cc4)CC(=O)N23)o1,8.0,nt,6.0,nt,nt,9.4
COc1cccc(CN(C(=O)/C=C/c2ccc(Cl)cc2)C2CCS(=O)(=O)C2)c1 (stereo unspecified),6.7,84.3*,-3.6,1.0,37.4,7.5
O=C(NCCCn1ccnc1)Nc1ccc2c(c1)OCO2,3.6,nt,9.2,nt,nt,6.5
O=C(CC1Nc2ccccc2NC1=O)NCCc1ccccc1 (stereo unspecified),3.6,-17.1,-4.0,8.0,-4.8,8.5
O=C(COC(=O)CN1C(=O)C2CCCCC2C1=O)NCc1ccc(Cl)cc1Cl (stereo unspecified),-8.8,nt,3.0,nt,nt,-1.3
Cc1ccc2nc(N3CC(=O)Nc4ccccc43)nc(-c3ccccc3)c2c1,-4.0,96.8*,-3.9,15.0,10.0,2.6
C[C@H](CO)N1C[C@H](C)[C@@H](CN(C)Cc2ccc(Oc3ccccc3)cc2)Oc2c(NC(=O)c3ccncc3)cccc2C1=O,nt,nt,3.4,nt,nt,nt
CC1(C)C(=O)Nc2ccccc2N1C(=O)COc1ccc(C#N)cc1,nt,nt,-1.2,nt,nt,nt
FC(F)(F)c1cnc(Nc2ccc(N3CCOCC3)cc2)c(Cl)c1,4.1,-23.7,-0.5,3.0,61.0*,12.5
Fc1ccccc1NC(=S)N1CCN(Cc2ccc3c(c2)OCO3)CC1,14.1,92.3*,0.0,0.0,4.4,4.6
Cc1nnc(NC(=O)COc2ccc3c(C)cc(=O)oc3c2)s1,23.1,-32.6,0.1,-2.0,79.1*,4.8
Cc1ccc(-c2cc(-c3ccccc3)c(C#N)c(N)n2)o1,25.7,18.9,23.9,-4.0,64.6*,25.8
COC(=O)c1ccc(N2NC(=O)/C(=C/c3ccc(-c4ccc(Cl)c(C(=O)O)c4)o3)C2=O)cc1,nt,-81.7,nt,2.0,41.1,nt
CC(=O)c1cccc(NC(=O)CSc2ccc(-c3ccco3)nn2)c1,10.1,nt,3.8,nt,nt,9.2
COc1ccc(CCNC(=O)C2CCN(S(=O)(=O)c3cccc4nonc34)CC2)cc1OC,-2.0,-1.7,-9.1,-4.0,66.1*,-4.6
Cc1noc(C)c1NC(=O)N(C)C[C@H]1Oc2ccc(NC(=O)Nc3ccc(C(F)(F)F)cc3)cc2C(=O)N([C@H](C)CO)C[C@@H]1C,nt,nt,2.8,nt,nt,nt
C=CCN1C(=O)c2ccc(C(=O)N3CCN(S(=O)(=O)c4cccc(Cl)c4)CC3)cc2C1=O,-0.7,nt,-2.0,nt,nt,2.4
COc1cc(C(=O)O)c([N+](=O)[O-])c(OC)c1OC,-0.2,-5.3,4.5,nt,3.7,1.5
